The supplement of paper PMC7156485
± gives the standard deviation of the averaged measurements.

Legend:
Details in all cases: concentration: 10 µM; 24 h
HCC1569 [1] = assay: cell number relative to DMSO (% of DMSO); higher = more cells (less growth inhibition / toxicity)
How it was run: (§1)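 H1.0 nuclear intensity or cell number is expressed as percent of the plate control, with the median of replicates taken. HCC1569 and TDF cells were treated with compounds at 10 µM for 24 h at 37 °C, in triplicate, then fixed and immunostained for H1.0 with DAPI as a nuclear stain. HCC1569 values were smoothed to correct for positional effects.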

TDF [2] = assay: as above
How it was run: as §1

TDF [3] = assay: H1.0 immunofluorescence intensity relative to DMSO (% of DMSO); higher = stronger H1.0 induction, active = 120 or more
How it was run: as §1

HCC1569 [4] = assay: H1.0 immunofluorescence intensity relative to DMSO (% of DMSO); higher = stronger H1.0 induction, active = 140 or more
How it was run: as §1
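Wherever H1.0 immunofluorescence intensity relative to DMSO is given: TDF is a line of transformed human dermal fibroblasts of mesenchymal origin.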
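Wherever cell number relative to DMSO is given: TDF denotes transformed human dermal fibroblasts of mesenchymal origin.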

Row | Structure (SMILES) | cell number (HCC1569 [1]) | cell number (TDF [2]) | H1.0 immunofluorescence intensity (TDF [3]) | H1.0 immunofluorescence intensity (HCC1569 [4])
1 | CCCCCCCC(=O)OCC(CO)OC(=O)CCCCCCC (stereo not drawn) [1,2-Dioctanoyl-SN-glycerol] | 98.8 | 101 | 92.3 (inactive) | 98.6 (inactive)
2 | CC(C)NCC(O)c1ccc(O)c(O)c1.Cl (racemic) | 104 | 94 | 97.4 (inactive) | 99 (inactive)
3 | Cc1nc2cc3nc(-c4cccs4)cnc3cc2n1C | 106 | 96.2 | 102 (inactive) | 94.7 (inactive)
4 | O=C1N(c2ccccc2)c2ccccc2C1(Cc1ccncc1)Cc1ccncc1 [Linopirdine] | 108 | 112 | 93.9 (inactive) | 94.7 (inactive)
5 | CC(C)(CO)Cc1cc(C(C)(C)C)c(O)c(C(C)(C)C)c1 | 102 | 106 | 94.6 (inactive) | 109 (inactive)
6 | CCCCCC(O)C=CC1C(=O)C=CC1CC=CCCCC(=O)O (stereo not drawn) [Prostaglandin J2] | 99.8 | 99.5 | 89.3 (inactive) | 100 (inactive)
7 | CCC=CCC=CCC=CCCCCCCCC(=O)O [Linolenic acid] | 104 ± 3.3 | 98.7 ± 9 | 101 (inactive) | 97.6 (inactive)
8 | CCN1CCN(c2cc3c(cc2F)c(=O)c(C(=O)O)cn3C2CC2)CC1 [Enrofloxacin] | 101 | 106 | 96.4 (inactive) | 110 (inactive)
9 | CCCCCC=CCC=CCCCCCCCCCCC(=O)O [12(Z), 15(Z)-Heneicosadienoic acid] | 100 | 103 | 94.4 (inactive) | 105 (inactive)
10 | CC1C=CC=CC=CC=CC=CC=CC=CC(OC2OC(C)C(O)C(N)C2O)CC2OC(O)(CC(O)CC(O)C(O)CCC(O)CC(O)CC(=O)OC(C)C(C)C1O)CC(O)C2C(=O)O (stereo not drawn) [Amphotericin B] | 97.4 | 89.9 | 105 (inactive) | 83.9 (inactive)
11 | COc1ccc(CC2c3cc(OC)c(OC)cc3CC[N+]2(C)CCC(=O)OCCCCCOC(=O)CC[N+]2(C)CCc3cc(OC)c(OC)cc3C2Cc2ccc(OC)c(OC)c2)cc1OC.O=S(=O)([O-])c1ccccc1.O=S(=O)([O-])c1ccccc1 (stereo not drawn) [Atracurium besylate] | 98.9 | 103 | 94.5 (inactive) | 110 (inactive)
12 | CC1=CC(=O)C(C(C)C)=CC1=O [Thymoquinone] | 104 ± 1.4 | 102 ± 3.6 | 93.5 (inactive) | 93.3 (inactive)
